{"source": "PubChem BioAssay (NCI)", "note": "“And” between values parts separate entries of the source, which are not always exact repeats. Equal values may be shown once. This is part of a sample that, as a whole, favours compounds with a hit. Of some 83,000 tested, about 20% had one in any assay.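 48-hour exposure, single concentration, 96-well plates; percent growth endpoint where 0 means no net growth. Active: below 10.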 The source made the active and inactive calls.", "data": [{"tested_on": "HL-60(TB) leukemia", "experiment": "NCI-60 one-dose screen, 48 h (100 = growth as untreated, 0 = no growth, -100 = all killed)", "details": "10 µM unless noted", "values": [{"smiles": "CCCCNC(=O)Oc1ccc(/C(=C(/CC)Cc2ccccc2)c2ccc(OCCN3CCCCCC3)cc2)cc1", "growth": "-12.8% (active)"}, {"smiles": "CS(=O)(=O)C1=CN(CCO)C(=O)N2CCCN=C12", "growth": "109% (inactive)"}, {"smiles": "COc1ccc(/C=C(\\C#N)c2cc(OC)c(OC)c(OC)c2)cc1", "growth": "-31.4% (active)"}, {"smiles": "COc1ccc2c(c1)CC[C@H](O)/C2=C/c1cc(OC)c(OC)c(OC)c1", "growth": "-20.2% (active)"}, {"smiles": "CCCCCCCCCCCC[N+]1(CCCCCCCCCCCC)CCCC(C)C1", "note": "(stereo unspecified)", "growth": "-79.5% (active)"}, {"smiles": "CCCCCCCCCCCCCCCCCCOP(=O)([O-])OC1CC[N+](C)(C)CC1", "growth": "-22.6% (active) and -37.1% (active)"}, {"smiles": "O=c1oc2cc(OS(=O)(=O)c3ccc(F)cc3)ccc2c2c1CCCCC2", "growth": "60.6% (inactive)"}, {"smiles": "O=CN1N=C(c2ccc(Cl)cc2)CC1c1cccc(Nc2ccnc3cc(Cl)ccc23)c1", "note": "(stereo unspecified)", "growth": "-24.6% (active)"}, {"smiles": "O=C(CC(=O)c1ccccc1F)Nc1ccc([N+](=O)[O-])cc1", "growth": "98.2% (inactive)"}, {"smiles": "O=C(OCc1ccc2c(Br)cc(Br)c(O)c2n1)c1cc2ccccc2[nH]1", "growth": "-46.1% (active)"}, {"smiles": "O=C(Nc1ccc(I)cc1F)c1cc(Br)ccc1O", "growth": "-31.3% (active)"}, {"smiles": "CCCCN(CCCC)CCCCCCCCCCO", "growth": "95.1% (inactive)"}, {"smiles": "O=C(CCN1CCCC1)Nc1ccc2c(Nc3ccccc3)c3ccccc3nc2c1", "growth": "-46% (active)"}, {"smiles": "CN1CCCC1c1cccnc1", "note": "(stereo unspecified)", "growth": "105% (inactive)"}, {"smiles": "Cc1c(O)ccc(SC#N)c1C", "growth": "101% (inactive)"}, {"smiles": "O=C(NC(=O)c1ccc(F)c(Cl)c1)NC1CC1", "growth": "88.3% (inactive) and 89% (inactive)"}]}]}
